# Hits are enriched below; roughly 6.1% of the tested compounds scored in any of these assays.
# D3 antag – antagonists of human D3 dopamine receptor; D3R cells, DiscoveRx beta-arrestin luminescence, antagonist mode; stronger effect = lower value; P35462; max response, negative = inhibition, %; 360,000 tested, 2.5% active; in the data active means max response below about -50%; inconclusive means no clear call, values can overlap the other calls
#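 Cells plated overnight at 1500 cells/well, then exposed to library compounds with dopamine controls for 90 minutes at 37 degrees C. DiscoveRx reagent added for 30–60 minutes at room temperature; luminescence read, quantitative HTS format.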
# D1 PAM – potentiators of human D1 dopamine receptor | P21728 | HEK293 TREx D1 cells, calcium flux, dopamine EC20 potentiation | potentiation, % at 10 µM | 360,000 tested, 0.036% active | AID 504651; in the data active means potentiation above about 30%
# Target sequence (P21728 whole entry, looked up): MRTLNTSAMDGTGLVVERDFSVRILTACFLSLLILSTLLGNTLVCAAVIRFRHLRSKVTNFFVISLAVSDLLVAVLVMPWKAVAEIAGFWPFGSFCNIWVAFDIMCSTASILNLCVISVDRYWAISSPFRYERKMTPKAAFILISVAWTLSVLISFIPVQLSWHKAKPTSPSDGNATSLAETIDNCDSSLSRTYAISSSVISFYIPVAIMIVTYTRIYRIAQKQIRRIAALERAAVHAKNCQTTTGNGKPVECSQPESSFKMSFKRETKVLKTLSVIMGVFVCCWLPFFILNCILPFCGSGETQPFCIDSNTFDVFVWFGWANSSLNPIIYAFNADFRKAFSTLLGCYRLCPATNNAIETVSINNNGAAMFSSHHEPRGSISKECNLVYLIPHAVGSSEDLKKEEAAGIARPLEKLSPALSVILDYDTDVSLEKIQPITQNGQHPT
# D1 antagonist – blocks dopamine activation of the human D1 receptor. P21728. AID 504652. HEK293 TREx D1 cells, calcium flux, dopamine EC80; stronger effect = lower value. activity change, negative = inhibition, % at 10 µM. 360,000 tested, 3.2% active; in the data active means activity change below about -30%
#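 After overnight tetracycline induction at 30 C, force-coupled D1 HEK293 cells took up a no-wash calcium dye at room temperature. Compounds were added and monitored 180 s, and the response to EC80 dopamine was then recorded.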
# D1 agonist – human D1 receptor agonism; P21728; HEK293 T-REx D1 cells, calcium flux, agonist mode; activation, % at 2 µM; 360,000 tested, 1% active; AID 504660; in the data active means activation above about 30%
#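 Agonism was scored from calcium flux recorded over 180 s (1 read/s) after pintool compound addition, following a 10-cycle baseline. Cells were inducible force-coupled HEK293 TREx D1, plated overnight at 30 C and loaded with no-wash calcium dye.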
# D3 ag – activates the human D3 dopamine receptor. D3R DiscoveRx beta-arrestin cells, luminescence, 90 min. 410,000 tested, 0.58% active. AID 652048. max activation, %; in the data active means max activation above about 30%
#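 Agonist-mode cell screen: cells plated at 1500/well and incubated overnight at 37 °C, then exposed to library compounds for 90 min at 37 °C. Detection reagent was added for 30–60 min at room temperature, and luminescence was read.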
# Hits are given with their value; 0 = inactive; ? = inconclusive; - = no result shown.
SMILES,D3 antag,D1 PAM,D1 antagonist,D1 agonist,D3 ag
CC(C)(/C=N/O)N(O)C=C1C=CC(=O)C=C1,0,0,0,0,0
COc1cc(/C=C2/SC(=NCc3ccccc3)N(Cc3ccccc3)C2=O)ccc1O,0,0,0,0,0
Cc1cnc(CN(C)C(=O)c2ccc3oc(Cc4ccc(Cl)cc4)nc3c2)[nH]1,-57,0,0,0,0
S=C(Nc1ccc2nc(-c3ccccn3)c(-c3ccccn3)nc2c1)N1CCCCC1,0,0,0,0,0
COc1ccc(/C=C/c2nc(C#N)c(N3CCC(C(N)=O)CC3)o2)cc1OC,-,0,0,0,0
Cc1cc(-c2onc(C)c2C(=O)N/N=C/c2ccccc2)no1,0,0,0,0,0
O=P(O)(O)C(O)(Cc1cccnc1)P(=O)(O)O,-,-,-,-,0
N#Cc1cccc(NC(=O)C2CCN(c3cnccn3)CC2)c1,-,0,0,0,0
CC(=O)Cc1nsc(NC(=O)c2ccc(-c3cc(Cl)ccc3Cl)o2)n1,0,0,0,0,0
CN1c2ccccc2-c2nc(SCC(=O)Nc3ccccc3)ncc2S1(=O)=O,-,0,0,0,0
O=C(Nc1ccc2c(c1)OCCO2)C(CCc1ccccc1)N1CCN(C/C=C/c2ccccc2)CC1 (configuration not stated),-108.7,-,-,-,0
COc1ccccc1C1NC=C([N+](=O)[O-])C=C1[N+](=O)[O-] (configuration not stated),-62,0,0,0,0
COc1cc(C(=S)N2CCN(c3cccc(Cl)c3)CC2)ccc1O,0,0,-31.0,0,0
COC(=O)c1cn(-c2ccccc2)c(C)c1C(=O)OC,0,0,0,50,0
Cc1ccc(CNC(=O)c2cc(-c3ccc(C)cc3)nc3n[nH]c(-c4cccc([N+](=O)[O-])c4)c23)cc1,-,0,0,0,0
O=C(CN1C(=O)NC2(CCCC2)C1=O)Nc1cc(S(=O)(=O)N2CCOCC2)ccc1OCC(F)(F)F,0,0,-50,0,0
CC(C)CC1(C(=O)NCc2cc(F)cc(C(F)(F)F)c2)C=CCN1C(=O)c1ccccc1 (configuration not stated),0,0,-30,0,0
Cc1ccsc1C1NC(=O)c2c(sc3c2CCN(C)C3)N1 (configuration not stated),?,0,0,0,0
COc1ccc(OCCOC(=O)c2ccc(F)c(S(=O)(=O)N3CCOCC3)c2)cc1,0,0,-64,0,0
O=C(CSc1nnc2ccc(-c3ccc(F)cc3)nn12)N1CCCC1,0,0,-32,0,0
CCOC(=O)c1[nH]c(C)c(CCC(=O)Nc2cc(Cl)c(OC)cc2OC)c1C,-,0,0,0,0
O=C(Cn1c(=O)n(Cc2ccco2)c(=O)c2cccnc21)Nc1ccccc1F,-,0,0,0,0
CCCCNC(=O)C1CC(c2cccc(F)c2)=NO1 (configuration not stated),0,0,-45.3,0,0
CCc1ccc2oc(=O)cc(CN3CCN(CCO)CC3)c2c1,0,0,-50,0,0
Cc1ccc(Nc2nc(-c3ccccc3)nc3ccccc23)cc1,-,0,-30,0,0
SMILES,D3 antag,D1 PAM,D1 antagonist,D1 agonist,D3 ag
COc1ccc(-c2nnnn2C)cc1S(=O)(=O)NCc1ccccc1,0,0,-55,0,0
Cc1ccc(NC(=O)c2c(C)nc3sc(C(=O)Nc4ccc(F)cc4)c(N)c3c2-c2ccccc2Cl)c(C)c1,-,0,-39,0,0
Cc1nn(CC(=O)NCc2ccc(N(C)C)cc2)c(=O)c2c(C)n(-c3ccc(Cl)cc3)nc12,-,0,0,0,0
CN1CCN(Cc2nc3c(c(=O)n(C)c(=O)n3C)n2CCCc2ccccc2)CC1,-52,0,0,0,0
Cc1ccc2nc(N(Cc3cccnc3)C(=O)c3ccco3)sc2c1,-,0,-,0,0
N#Cc1ccc(NC(=O)Nc2cccc(C#N)c2)cc1,0,0,-63,32,0
O=C1CN(C(=O)c2ccc(Cl)cc2Cl)C(c2ccc(F)cc2)c2cc(F)ccc2N1 (configuration not stated),-,0,0,0,0
Cc1cc2c(s1)c1cnn(Cc3ccc(C#N)cc3)c(=O)c1n2C,-,0,0,0,-
Cc1nn(-c2ccccc2)c2c1N(CC(=O)N1CCN(c3ccc(F)cc3)CC1)C(=O)CS2,-,0,0,0,0
CN(C)CCCN(C(=O)c1ccc2ccccc2c1)c1nc2cc3c(cc2s1)OCO3,0,0,0,36.3,0
CCOc1cc(C(=S)N2CCCC2)ccc1OCC(=O)Nc1c(C)cc(C)cc1C,-54.7,0,0,0,0
CC(C)CNC(=O)CSc1nc2scc(-c3ccccc3)c2c(=O)[nH]1,0,0,0,0,48
c1ccc(CN2C3=NCCN3c3ccccc32)cc1,0,0,0,0,0
COc1ccc(CCN2CCCC(CN(C)Cc3cc(OC)ccc3OC)C2)cc1 (configuration not stated),0,0,0,0,0
CC(C)CNS(=O)(=O)c1ccc(OCC(=O)NCC2CCCO2)c(Cl)c1 (configuration not stated),0,0,-36,0,0
CCCNC(=O)C1(C)CCCN(Cc2csc(-c3ccccc3)n2)C1 (configuration not stated),-66,-,-,-,45
O=C1c2ccccc2C(=O)N1CCCCON1C(=O)c2ccccc2C1=O,0,0,-36,0,0
Cc1cn2c(=O)cc(COc3ccc(Cl)cc3)nc2s1,-,0,0,0,0
CCOc1ccc(OCC)c(NC(=O)c2nnn(CC(=O)Nc3ccc(C)cc3C)c2N)c1,-,0,0,0,0
CN(C(=O)c1cc2sccc2n1C)C1CCCCC1,0,0,-35,0,0
Cc1cc(C)cc(OCC(=O)OCc2nnc(-c3ccccc3)o2)c1,0,0,0,0,0
OCc1nc2ccccc2n1CCCCOc1ccccc1,0,-,-,-,0
NC(=O)C1CCN(C2CC(=O)NC2=O)CC1 (configuration not stated),0,0,-37.4,0,0
CCC(=O)Nc1ccc(N2CCCCC2)c(C(=O)Nc2ccccc2C)c1,0,0,0,0,0
COc1ccc(NC(=O)N2CCN(c3nc(-c4cccc(OC)c4)cs3)CC2)cc1,0,0,0,0,51
CCCn1c(-c2nonc2N)nc2ccccc21,0,0,-62,0,0
COc1cccc(-c2csc(N3CCN(C(=S)Nc4ccccc4Cl)CC3)n2)c1,0,0,0,0,0
Cc1cccc(NS(=O)(=O)c2cccc(C(=O)NCC(c3ccco3)N3CCCCC3)c2)c1 (configuration not stated),-64,0,0,0,0
COc1ccc(C(=O)C2CCCN(Cc3cc(C)c(O)c(C)c3)C2)c(OC)c1 (configuration not stated),?,0,0,0,0

# Screening results: PubChem, National Center for Advancing Translational Sciences (NCATS)
